In PubChem BioAssay (NCI) one finds growth data, which are given here for 38 compounds.

The panel holds about 83,000 compounds, 20% with a hit somewhere; the sample as a whole holds those more often.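 Treatment: one concentration, 48 hours, 96-well format. Scoring: percent growth, with anything below 10 considered active.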 A number with no mark means an inactive call. Activity calls are given as the source filed them.

For one experiment, the system named is SF-268 CNS. As to the kind of experiment: NCI-60 one-dose screen, 48 h (100 = growth as untreated, 0 = no growth, -100 = all killed). To be noted: 10 µM unless noted.
Turning to `CNC(=O)c1cc(Oc2ccc3nc(NC(=O)Nc4ccc(CN5CCOCC5)c(C(F)(F)F)c4)sc3c2)ccn1`, the growth was 34.9%.

With `Cc1cc(N/N=C/c2nc(-c3ccc(Cl)cc3)oc2C)c2cc(Br)ccc2n1`, the growth is 68.5%.

As to `COc1cc(-c2cc(-c3nc4ccc(Cl)cc4[nH]3)[nH]n2)cc(OC)c1OC`, the growth is 81.7%. As for `COc1ccc(-c2cc(-c3cccnc3)nc3sc4c(=O)n(-c5ccc(C)cc5)cnc4c23)cc1OC`, the growth was 100%. For the compound `CN(C)c1ccc(/C=C\C2=[N+](C)c3ccccc3C2(C)C)cc1`, the growth was 6% (active). With `COc1ccc(-c2cc(-c3cccnc3)nc3sc4c(=O)n(-c5ccc(C)cc5)nnc4c23)cc1OC`, the growth was 101%. In the case of `COc1ccc(C/C(C)=C(\c2ccc(Cl)cc2)c2ccc(OCCN3CCCCCC3)cc2)cc1`, the growth was 88.4%. The same measure, in the same setting: then `O=C1C=CC(=O)N1c1ccc(Cc2ccc(N3C(=O)C=CC3=O)cc2)cc1`, with 118%. As for `CN1CCN(Cc2ccc(NC(=O)c3[nH]ncc3Nc3ncnc4[nH]ccc34)cc2)CC1`, the growth was -6.72% (active). In the case of `O=C(Nc1ccc(Oc2ccc(F)cc2)c(Cl)c1)c1cccnc1`, the growth is 95%.

Turning to `OC(c1cccc(C(F)(F)F)c1)c1cnccc1NC1CCCCCC1` (stereo not given), the growth was 60.5%. Turning to `NS(=O)(=O)c1ccc(Nc2nc3n[nH]c(Nc4ccccc4)c3c(=O)[nH]2)cc1`, the growth was 97%.

Turning to `O=C1/C(=C/c2ccccc2)CN(CCC(=O)N2C/C(=C\c3ccccc3)C(=O)/C(=C/c3ccccc3)C2)C/C1=C\c1ccccc1`, the growth is 66.6%.

As to `CN1CCN(Cc2ccc(NC(=O)c3[nH]ncc3Nc3ncnc4c3CCC4)cc2)CC1`, the growth was 4.07% (active).

Turning to `O=C1C(=O)N(CCCCn2cc(CO)nn2)c2ccccc21`, the growth is 101%.

`Cc1cc(Nc2nc(N3CCN(C)CC3)nc3ccccc23)n[nH]1`: the growth is 67%. `CC(=O)C1=C(O)C=C2Oc3c(C(=O)/C=C/c4cc(Cl)cc(Cl)c4)c(O)c(C)c(O)c3[C@]2(C)C1=O`: the growth is -21.4% (active). With `O=C(Nc1ccc(CN2CCOCC2)cc1)c1[nH]ncc1Nc1ncnc2sccc12`, the growth was 1.23% (active).

Take `COc1cc(-c2c3sc(=O)[nH]c3nc3c2c(=O)[nH]n3C(C)C)cc2c1OCO2`: the growth was 115%. Consider `O=C1/C(=C/c2ccc(Cl)c(Cl)c2)CN(C(=O)CCN2CCC(=NO)CC2)C/C1=C\c1ccc(Cl)c(Cl)c1`, for which the growth is -82.6% (active). Take `CCN(CC)CCCC(C)Nc1ccnc2c(OC)cccc12` (stereo not given): the growth is 124%.

Turning to `COc1ccc(-c2cn3c(-c4ccc(OC)cc4)cnc3c(Oc3ccc4c(C)cc(=O)oc4c3)n2)cc1`, the growth is 65.7%. Turning to `CN1CCN(Cc2ccc(NC(=O)c3[nH]ncc3Nc3ncnc4sccc34)cc2)CC1`, the growth is -3.74% (active). Turning to `O=C([C@@H](COCc1ccccc1)N1C(=O)[C@@H](N2C(=O)OC[C@@H]2c2ccccc2)[C@H]1/C=C/c1ccccc1)N1CCC(CCN2CCCCC2)CC1`, the growth is 77.2%. In the case of `OCCNCCNc1c2ccccc2nc2ccccc12`, the growth was 55.9%. `CC[C@H](Nc1ncnc(N)c1C(N)=O)c1nc2cccc(NCc3ccc(C(=O)NO)cc3)c2c(=O)n1-c1ccccc1`: the growth is 90.1%. Same read-out and setting: then `CCCCCCCCCc1cc(CN2CCCCC2)c(O)c(CN2CCCCC2)c1`, with 71.7%; and `CN1CCN(Cc2ccc(NC(=O)c3cncc(C#Cc4cnc(N)c5cccnc45)c3)cc2C(F)(F)F)CC1`, with 26.3%; and `C=C1CC2(OC1=O)C(=O)N(CCCCCCCCCCCCN1C(=O)C3(CC(=C)C(=O)O3)c3ccccc31)c1ccccc12` (stereo not given), with 93%. As to `Cn1c2ccccc2c2c3c(c4c5ccccc5[nH]c4c21)C(=O)N(N)C3=O`, the growth was 45.8%.

Regarding `Cn1c2ccccc2c2c3c(c4c5ccccc5n(CCCCCC#N)c4c21)C(=O)N(O)C3=O`, the growth is 12.2%. On the same count and under the same terms, to `COC(/C=C/c1ccc([N+](=O)[O-])cc1)OC` belongs 106%; to `O=C(CNC1C2CC3CC(C2)CC1C3)Sc1nnc2sc3ccccc3n12` (stereo not given), 101%; to `C=CC[N+]1(CC)CCN=C1CCCCCCCCCCCCCCCCC` (stereo not given), -83.4% (active). `CN1CCN(Cc2ccc(NC(=O)c3[nH]ncc3Nc3ccnc4ccsc34)cc2)CC1`: the growth is 20.3%.

Take `CN1/C(=C\C=C\C2=[N+](C)c3ccccc3C2(C)C)C(C)(C)c2ccccc21`: the growth was 26.4%. For the compound `CS(=O)(=O)c1ccc(-c2cnc3ccc(-c4cccc(S(C)(=O)=O)c4)nn23)cc1`, the growth was 36.3%. Turning to `COc1ccc(C/C(C)=C(\c2ccc(OCCN3CCCCCC3)cc2)c2ccc(OC(=O)C3CCCCC3)cc2)cc1`, the growth was 64.2%.

The next experiment deals with SF-295 CNS. Described as above. To be noted: 10 µM unless noted.
Regarding `CNC(=O)c1cc(Oc2ccc3nc(NC(=O)Nc4ccc(CN5CCOCC5)c(C(F)(F)F)c4)sc3c2)ccn1`, the growth was 11%.

As for `Cc1cc(N/N=C/c2nc(-c3ccc(Cl)cc3)oc2C)c2cc(Br)ccc2n1`, the growth is 105%.

Consider `COc1ccc(-c2cc(-c3cccnc3)nc3sc4c(=O)n(-c5ccc(C)cc5)cnc4c23)cc1OC`, for which the growth is 101%. Consider `CN(C)c1ccc(/C=C\C2=[N+](C)c3ccccc3C2(C)C)cc1`, for which the growth was -23.9% (active). Still for that read-out and setting: then `COc1ccc(-c2cc(-c3cccnc3)nc3sc4c(=O)n(-c5ccc(C)cc5)nnc4c23)cc1OC`, with 96.6%; and `COc1ccc(C/C(C)=C(\c2ccc(Cl)cc2)c2ccc(OCCN3CCCCCC3)cc2)cc1`, with 100%; and `O=C1C=CC(=O)N1c1ccc(Cc2ccc(N3C(=O)C=CC3=O)cc2)cc1`, with 121%. Same read-out and setting: to `CN1CCN(Cc2ccc(NC(=O)c3[nH]ncc3Nc3ncnc4[nH]ccc34)cc2)CC1` belongs 9.36% (active). Turning to `O=C(Nc1ccc(Oc2ccc(F)cc2)c(Cl)c1)c1cccnc1`, the growth is 86%. The same measure, in the same setting: to `OC(c1cccc(C(F)(F)F)c1)c1cnccc1NC1CCCCCC1` (stereo not given) belongs 14.2%; to `NS(=O)(=O)c1ccc(Nc2nc3n[nH]c(Nc4ccccc4)c3c(=O)[nH]2)cc1`, 102%; to `O=C1/C(=C/c2ccccc2)CN(CCC(=O)N2C/C(=C\c3ccccc3)C(=O)/C(=C/c3ccccc3)C2)C/C1=C\c1ccccc1`, 90.7%.

Turning to `CN1CCN(Cc2ccc(NC(=O)c3[nH]ncc3Nc3ncnc4c3CCC4)cc2)CC1`, the growth is 31.2%. On to `O=C1C(=O)N(CCCCn2cc(CO)nn2)c2ccccc21`, for which the growth is 102%. As to `Cc1cc(Nc2nc(N3CCN(C)CC3)nc3ccccc23)n[nH]1`, the growth is 74.4%.

As to `CC(=O)C1=C(O)C=C2Oc3c(C(=O)/C=C/c4cc(Cl)cc(Cl)c4)c(O)c(C)c(O)c3[C@]2(C)C1=O`, the growth was -18.7% (active). Take `O=C(Nc1ccc(CN2CCOCC2)cc1)c1[nH]ncc1Nc1ncnc2sccc12`: the growth is 17.8%. The same measure, in the same setting: then `COc1cc(-c2c3sc(=O)[nH]c3nc3c2c(=O)[nH]n3C(C)C)cc2c1OCO2`, with 83.5%. Turning to `O=C1/C(=C/c2ccc(Cl)c(Cl)c2)CN(C(=O)CCN2CCC(=NO)CC2)C/C1=C\c1ccc(Cl)c(Cl)c1`, the growth was -88.5% (active). Regarding `CCN(CC)CCCC(C)Nc1ccnc2c(OC)cccc12` (stereo not given), the growth is 109%.

Take `COc1ccc(-c2cn3c(-c4ccc(OC)cc4)cnc3c(Oc3ccc4c(C)cc(=O)oc4c3)n2)cc1`: the growth is 23.3%. The same measure, in the same setting: to `CN1CCN(Cc2ccc(NC(=O)c3[nH]ncc3Nc3ncnc4sccc34)cc2)CC1` belongs 24%; to `O=C([C@@H](COCc1ccccc1)N1C(=O)[C@@H](N2C(=O)OC[C@@H]2c2ccccc2)[C@H]1/C=C/c1ccccc1)N1CCC(CCN2CCCCC2)CC1`, 102%; to `OCCNCCNc1c2ccccc2nc2ccccc12`, 95.4%. As to `CC[C@H](Nc1ncnc(N)c1C(N)=O)c1nc2cccc(NCc3ccc(C(=O)NO)cc3)c2c(=O)n1-c1ccccc1`, the growth is 93.2%. As to `CCCCCCCCCc1cc(CN2CCCCC2)c(O)c(CN2CCCCC2)c1`, the growth is 64.6%. For the compound `CN1CCN(Cc2ccc(NC(=O)c3cncc(C#Cc4cnc(N)c5cccnc45)c3)cc2C(F)(F)F)CC1`, the growth was 12.7%.

Regarding `C=C1CC2(OC1=O)C(=O)N(CCCCCCCCCCCCN1C(=O)C3(CC(=C)C(=O)O3)c3ccccc31)c1ccccc12` (stereo not given), the growth was 97.6%. Consider `Cn1c2ccccc2c2c3c(c4c5ccccc5[nH]c4c21)C(=O)N(N)C3=O`, for which the growth was 27.1%.

Turning to `Cn1c2ccccc2c2c3c(c4c5ccccc5n(CCCCCC#N)c4c21)C(=O)N(O)C3=O`, the growth is 9.59% (active). On to `COC(/C=C/c1ccc([N+](=O)[O-])cc1)OC`, for which the growth was 106%. As to `O=C(CNC1C2CC3CC(C2)CC1C3)Sc1nnc2sc3ccccc3n12` (stereo not given), the growth is 94.2%. Consider `C=CC[N+]1(CC)CCN=C1CCCCCCCCCCCCCCCCC` (stereo not given), for which the growth is -31.4% (active).

In the case of `CN1CCN(Cc2ccc(NC(=O)c3[nH]ncc3Nc3ccnc4ccsc34)cc2)CC1`, the growth was 56.6%. For `CN1/C(=C\C=C\C2=[N+](C)c3ccccc3C2(C)C)C(C)(C)c2ccccc21`, the growth is -11.3% (active). Take `CS(=O)(=O)c1ccc(-c2cnc3ccc(-c4cccc(S(C)(=O)=O)c4)nn23)cc1`: the growth is 53.7%.

`COc1ccc(C/C(C)=C(\c2ccc(OCCN3CCCCCC3)cc2)c2ccc(OC(=O)C3CCCCC3)cc2)cc1`: the growth is 86.1%.
